About 83,000 compounds went through this panel and 20% of them were active in at least one assay; those are over-represented in the sample as a whole.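 Results are percent growth after 48 hours of single-concentration exposure. 100 means growth as in untreated cells, lower positive values show inhibition; negative values down to -100 show cell death.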 Active and inactive are the calls of the source. How the source made its calls: active means growth percent below 10; inactive means the rest.
Each molecule was assayed on HL-60(TB) leukemia (assay: NCI-60 one-dose screen, 48 h (100 = growth as untreated, 0 = no growth, -100 = all killed)). Conditions: 10 µM unless noted.

Compound	growth
COc1ccc(C2=NNC(c3cc(Cc4ccc(O)c(C5CC(c6ccc(OC)cc6)=NN5)c4)ccc3O)C2)cc1 (configuration not stated)	17.2% (inactive)
CC(=O)O[C@@H]1C[C@]2(C)[C@H]3[C@H](O)C[C@@H]4C5=CC(C)(C)CC[C@]5(C)CC[C@@]4(C)[C@]3(C)CC[C@H]2C(C)(C)[C@H]1O	120% (inactive)
CC1(C)CC(=O)C2=C(C1)OC1=C(C(=O)CC(C)(C)C1)C2c1ccc(OCc2cn(-c3ccc(F)cc3F)nn2)cc1	42.2% (inactive)
O=C(Cc1ccccc1)Nc1cccc(N=Cc2ccccc2O)c1	100% (inactive)
COc1ccc(-c2nc(SCCC(C)C)nc(Nc3ccc(C(=O)O)cc3)c2C#N)cc1	71.6% (inactive)
COC(c1ccc2ccccc2c1)C(C)C(F)F (configuration not stated)	103% (inactive)
CC(=O)N(C)N=Nc1ccc(C)cc1	117% (inactive)
CCOC(=O)c1sc(NC(=O)c2cc(OC)c(OC)c(OC)c2)nc1C	102% (inactive)
CCCC[N+]1(C)CCN=C1Cc1ccccc1 (configuration not stated)	88.9% (inactive)
CNCCCNCCCN1C(=O)c2ccc3c4c(ccc(c24)C1=O)C(=O)N(CCCNCc1ccccc1OC)C3=O	-38.1% (active)
CC/C(=C(\c1ccc(OCCN2CCCCCCC2)cc1)c1ccc(OC(=O)C2CCCCC2)cc1)c1ccc(Cl)cc1	77.8% (inactive)
COc1cc(C2C(C#N)=C(N)OC3=C2C(=O)c2ccccc2C3=O)cc(OC)c1O (configuration not stated)	90.9% (inactive)
C=C1C(=O)O[C@H]2[C@H]1CC/C(Cn1cc(Cc3c[nH]c4ccccc34)nn1)=C\CC[C@@]1(C)O[C@@H]21	-49.1% (active)
COc1cc(-c2nn(-c3cccc(NC(=O)c4ccc(Cl)c(C(F)(F)F)c4)c3)cc2-c2ccncc2)ccc1Cl	3.23% (active)
O=C(Nc1ccc(F)cc1)ON=C1CCCCC1	86.8% [100 µM] (inactive)
CC1OC2CC(=O)OC2C2=C1C(=O)c1c(O)c3c(c(O)c1C2=O)C1CC(O)C3(O)C(C)O1 (configuration not stated)	-26.7% (active)
CCOC(=O)CC(=O)c1c(C)cc(C)cc1C	90.8% (inactive)
CC1=C2[C@@H](CC1)[C@]1(C)O[C@@](c3ccccc3)(C[C@H]1OC(=O)CO)[C@H]2OC(=O)/C=C/c1ccccc1	88.5% (inactive)
O=C(Nc1ccc(F)cc1)Nc1ccc(Br)c(C(F)(F)F)c1	-41.9% (active)

Compound	growth
O=C(/C=C/c1cccc([N+](=O)[O-])c1)c1ccc(O)c(CN2CCN(c3cc4c(cc3F)c(=O)c(C(=O)O)cn4C3CC3)CC2)c1	8.41% (active)
CC(/C=N/N1C(=O)c2ccccc2C1=O)c1ccccc1 (configuration not stated)	108% (inactive)
CC(C)(C)OC(=O)NCCc1ccc(N)cc1	89.4% (inactive)
C=C(C)C1CCC2(C(=O)O)CCC3(C)C(CCC4C5(C)CCC(OC(=O)NCc6ccccc6)C(C)(C)C5CCC43C)C12 (configuration not stated)	23% (inactive)
Oc1cc(/C=C/c2nc(N3CCOCC3)c3cc(Cl)c(Cl)cc3n2)cc(O)c1O	99.4% (inactive)
CCOC(=O)NNc1cccc(Cl)c1	110% (inactive)
CC(=O)Nc1ccc(NC(C)=O)c2c1C(=O)c1ccccc1C2=O	154% (inactive)
CC(=O)Cc1cc(-c2cc(CC(C)=O)[nH]n2)n[nH]1	88.1% (inactive)
COc1ccc(S(=O)(=O)Nc2cc(/C=C\c3cc(OC)c(OC)c(OC)c3)ccc2OC)cc1	-31.6% (active)
COC(=O)c1cc(-c2ccc(S(C)(=O)=O)cc2)[nH]c1N/N=C/c1c(Cl)cccc1Cl	-22.3% (active)
O=C(CCl)Nc1cc(O)c2c(c1)C(=O)c1cccc(O)c1C2=O	-44.4% (active)
O=C1Nc2ccc(F)cc2/C1=C/c1nc(-c2ccc(F)cc2)n2ccccc12	103% (inactive)
CC(=O)Nc1nc(C)c(C(=O)N/N=C/N2CCCCC2)s1	131% (inactive)
c1cn2cc(-c3ccc4ncn(C5CCCCC5)c4c3)nc(-c3ccc4c(c3)ncn4C3CCCCC3)c2n1	-42.2% (active)
COc1ccc(-c2ccc3c(N4CCOC[C@@H]4C)nc(N4CCOC[C@@H]4C)nc3n2)cc1CO	22.6% (inactive)
CN(C)CCOc1cccc(-c2nc3sccn3c2-c2ccnc(S(C)(=O)=O)n2)c1	104% (inactive)
COc1ccc(S(=O)(=O)N2CC3(COC3)C2)cc1NC(=O)c1[nH]c(C)c2c1CCCCC2=O	-11% (active)
CCCCCCCCCCCCCCCCCCNC(=O)[C@H]1CSC(c2ccc(OC)cc2O)N1 (some centres not stated)	34.4% (inactive)
